This test relates to PvIESI-1 RRM domain (Plasmodium vivax PVP01_0939900 aa 896-1203, GST fusion). Briefly: RBNS R-value (6-mer enrichment in protein-bound RNA vs input library) (ratio); higher = stronger binding preference; the methods of the paper give 50 / 100 / 500 nM protein instead. How it is done:
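RNA Bind-n-Seq: recombinant GST-tagged IESI-1 RRM domain was incubated at room temperature with a random 40-nt in vitro transcribed RNA library at 250, 500 or 1000 nM protein. Bound RNA was pulled down on glutathione beads and sequenced. R-value is the enrichment of each 6-mer in the bound RNA relative to the input library. Each 6-mer sits inside the random 40-mer context, not as an isolated oligo. Values are replicate 1 only.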

On to UGAUUC, for which the “RBNS R-value” (protein concentration: 250 nM) is 3.85, the “RBNS R-value” (protein concentration: 500 nM) stood at 4.13 and the “RBNS R-value” (protein concentration: 1000 nM) is 3.89.

For CCUGAU, the “RBNS R-value” (protein concentration: 250 nM) was found to be 3.03, the “RBNS R-value” (protein concentration: 500 nM) worked out at 3.36 and the “RBNS R-value” (protein concentration: 1000 nM) amounted to 3.13.

Take UGAUCU: the “RBNS R-value” was determined as 2 (protein concentration: 250 nM), 2.15 (protein concentration: 500 nM) and 2.14 (protein concentration: 1000 nM).

For the sequence GAUUUU, the “RBNS R-value” (protein concentration: 250 nM) was determined as 2.5, the “RBNS R-value” (protein concentration: 500 nM) was determined as 2.64 and the “RBNS R-value” (protein concentration: 1000 nM) is 2.47.

For CGUGAU, the “RBNS R-value” amounted to 2.33 (protein concentration: 250 nM), 2.54 (protein concentration: 500 nM) and 2.51 (protein concentration: 1000 nM).

With GAUUUG, the “RBNS R-value” is, setting by setting: (protein concentration: 250 nM) 2.81; (protein concentration: 500 nM) 2.87; (protein concentration: 1000 nM) 2.62.

Consider UGAUGA, for which the “RBNS R-value” (protein concentration: 250 nM) is 5.51, the “RBNS R-value” (protein concentration: 500 nM) came to 5.62 and the “RBNS R-value” (protein concentration: 1000 nM) amounted to 5.25.

As for GAUUGA, the “RBNS R-value” (protein concentration: 250 nM) is 2.27, the “RBNS R-value” (protein concentration: 500 nM) is 2.42 and the “RBNS R-value” (protein concentration: 1000 nM) turned out to be 2.29.

Consider GCUGAU, for which the “RBNS R-value” (protein concentration: 250 nM) was found to be 2.62, the “RBNS R-value” (protein concentration: 500 nM) worked out at 2.82 and the “RBNS R-value” (protein concentration: 1000 nM) came out at 2.68.

As for ACUGAU, the “RBNS R-value” is, setting by setting: (protein concentration: 250 nM) 2.99; (protein concentration: 500 nM) 3.2; (protein concentration: 1000 nM) 3.11.

As to GAUUGC, the “RBNS R-value” runs as follows: (protein concentration: 250 nM) 2.21; (protein concentration: 500 nM) 2.33; (protein concentration: 1000 nM) 2.1.

UAUGAU: the “RBNS R-value” reads like this: (protein concentration: 250 nM) 3.09; (protein concentration: 500 nM) 3.27; (protein concentration: 1000 nM) 3.27.

As for UUGAUC, the “RBNS R-value” is, setting by setting: (protein concentration: 250 nM) 1.91; (protein concentration: 500 nM) 2.12; (protein concentration: 1000 nM) 2.1.
